The text below walks through data of PubChem BioAssay (EPA / NIEHS).

Several values for one entry are separate records, joined by “and”; a condition that tells them apart may be missing. Equal values may be shown once. Where a structure was tested more than once in an assay, its records may differ in their call. Activity calls are given as the source filed them. The calls were made as follows: active = hit-call score of the fitted dose curve at least 0.9, where 1 is the maximum; inactive = score below 0.9.

The first experiment in a line: CCTE_Shafer_MEA_acute_cross_correlation_HWHM: CCTE's Neural Acute Assay for Cross Correlation at Half Width at Half Maximum, Shafer Lab (AID 2284026).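 Also: percent change per well from pre-dose baseline in spike cross-correlogram half width; hits are a decrease in cross-correlogram half width relative to DMSO.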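 As to outcome: spontaneous network firing of rat primary cortical neurons on multiwell microelectrode arrays.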 In short, it runs like this: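 Per-well percent change in cross-correlogram half width at half maximum, derived from 40-min recordings before and after compound (0.03-40 uM) at 37 C. Cultures were rat cortical neurons, DIV 13 or 15, with adaptive spike detection at 8x rms.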
As to `CCc1cccc(C)c1N(C(=O)CCl)C(C)COC` (configuration not stated), the AC50 (usually the midpoint of the concentration-response curve, whichever way the signal moves) is 26.9 µM (active).

`CC(C)=CC1C(C(=O)OCN2C(=O)C3=C(CCCC3)C2=O)C1(C)C` (configuration not stated): the AC50 is 28.6 µM (active).

As for `CCc1cnc(C2=NC(C)(C(C)C)C(=O)N2)c(C(=O)O)c1` (configuration not stated), the molecule was classed as inactive.

Turning to `Nc1c(Cl)cc([N+](=O)[O-])cc1Cl`, the result was inactive.

Regarding `COP(=O)(OC)C(O)C(Cl)(Cl)Cl` (configuration not stated), the AC50 was 15 µM (active).

On to `CCCOCC(=Nc1ccc(Cl)cc1C(F)(F)F)n1ccnc1`, for which the AC50 is 1.6 µM (active).

As to `CC[C@H](C)[C@H]1O[C@]2(C=C[C@@H]1C)C[C@@H]1C[C@@H](C/C=C(\C)[C@@H](O[C@H]3C[C@H](OC)[C@@H](O[C@H]4C[C@H](OC)[C@@H](NC)[C@H](C)O4)[C@H](C)O3)[C@@H](C)/C=C/C=C3\CO[C@@H]4[C@H](O)C(C)=C[C@@H](C(=O)O1)[C@]34O)O2`, the AC50 is 25.5 nM (active) and 47.5 nM (active).

As for `CC1=NNC(=O)N(/N=C/c2cccnc2)C1`, the molecule was called inactive.

Regarding `CC(=NC#N)N(C)Cc1ccc(Cl)nc1`, the molecule was classed as inactive.

As to `CCOP(=S)(OCC)Oc1ccc2c(C)c(Cl)c(=O)oc2c1`, the half-maximal activity concentration (AC50) was 2.38 µM (active).

As for `C[N+]1(C)CCCCC1`, the result was inactive.

For `COP(=O)(NC(C)=O)SC` (configuration not stated), the call was inactive.

As for `CN(C)[C@@H]1C(=O)C(C(N)=O)=C(O)[C@@]2(O)C(=O)C3=C(O)c4c(O)cccc4[C@@](C)(O)[C@H]3[C@H](O)[C@@H]12`, the outcome was inactive.

Take `C[Si](Cn1cncn1)(c1ccc(F)cc1)c1ccc(F)cc1`: the AC50 is 34.5 µM (active).

On to `C=C(C)[C@H]1Cc2c(ccc3c2O[C@@H]2COc4cc(OC)c(OC)cc4[C@@H]2C3=O)O1`, for which the AC50 was 30.7 µM (active).

On to `FC(F)C(F)(F)OCC(Cn1cncn1)c1ccc(Cl)cc1Cl` (configuration not stated), for which the AC50 was 23.8 µM (active).

As to `O=[N+]([O-])c1cc(C(F)(F)F)c(Cl)c([N+](=O)[O-])c1Nc1ncc(C(F)(F)F)cc1Cl`, the half-maximal activity concentration (AC50) was 5.3 µM (active).

The next experiment is described as follows: CCTE_Shafer_MEA_acute_synchrony_index: CCTE's Neural Acute Assay for Synchrony, Shafer Lab (AID 2284027).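 Also: network synchrony index of spontaneous spiking in primary rat cortical neurons on MEAs; fitted for loss of signal so actives lower synchrony relative to DMSO.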 In short, it runs like this: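 Primary rat cortical neurons on 48-well MEAs, dosed at 0.03–40 uM on DIV 13 or 15. Spikes are recorded for 40 min at 37C before and after exposure, and synchrony index (0–1) is expressed as percent change from baseline per well.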
As for `CCc1cccc(C)c1N(C(=O)CCl)C(C)COC` (configuration not stated), the AC50 is 8.13 µM (active).

As for `CC(C)=CC1C(C(=O)OCN2C(=O)C3=C(CCCC3)C2=O)C1(C)C` (configuration not stated), the half-maximal activity concentration (AC50) was 25.1 µM (active).

`CCc1cnc(C2=NC(C)(C(C)C)C(=O)N2)c(C(=O)O)c1` (configuration not stated): the call was inactive.

Regarding `Nc1c(Cl)cc([N+](=O)[O-])cc1Cl`, the concentration at half-maximal activity (AC50) was 32.8 µM (active).

`COP(=O)(OC)C(O)C(Cl)(Cl)Cl` (configuration not stated): the result was inactive.

For `CCCOCC(=Nc1ccc(Cl)cc1C(F)(F)F)n1ccnc1`, the AC50 is 2.69 µM (active).

Consider `CC[C@H](C)[C@H]1O[C@]2(C=C[C@@H]1C)C[C@@H]1C[C@@H](C/C=C(\C)[C@@H](O[C@H]3C[C@H](OC)[C@@H](O[C@H]4C[C@H](OC)[C@@H](NC)[C@H](C)O4)[C@H](C)O3)[C@@H](C)/C=C/C=C3\CO[C@@H]4[C@H](O)C(C)=C[C@@H](C(=O)O1)[C@]34O)O2`, for which the AC50 is 37.6 nM (active) and 751 nM (active).

On to `CC1=NNC(=O)N(/N=C/c2cccnc2)C1`, for which the result was inactive.

For the molecule `CC(=NC#N)N(C)Cc1ccc(Cl)nc1`, the molecule was classed as inactive.

Consider `CCOP(=S)(OCC)Oc1ccc2c(C)c(Cl)c(=O)oc2c1`, for which the AC50 was 6.95 µM (active).

For `C[N+]1(C)CCCCC1`, the outcome was inactive.

As to `COP(=O)(NC(C)=O)SC` (configuration not stated), the AC50 was 0.804 µM (active) and the molecule was classed as inactive.

`CN(C)[C@@H]1C(=O)C(C(N)=O)=C(O)[C@@]2(O)C(=O)C3=C(O)c4c(O)cccc4[C@@](C)(O)[C@H]3[C@H](O)[C@@H]12`: the molecule was classed as inactive.

Consider `C[Si](Cn1cncn1)(c1ccc(F)cc1)c1ccc(F)cc1`, for which the AC50 is 4.26 µM (active).

As for `C=C(C)[C@H]1Cc2c(ccc3c2O[C@@H]2COc4cc(OC)c(OC)cc4[C@@H]2C3=O)O1`, the AC50 was 20 µM (active).

On to `FC(F)C(F)(F)OCC(Cn1cncn1)c1ccc(Cl)cc1Cl` (configuration not stated), for which the molecule was called inactive.

Regarding `O=[N+]([O-])c1cc(C(F)(F)F)c(Cl)c([N+](=O)[O-])c1Nc1ncc(C(F)(F)F)cc1Cl`, the AC50 is 0.481 µM (active).

The next experiment is described as follows: CCTE_Shafer_MEA_dev_firing_rate_mean: CCTE's Neural Network Formation Assay for Mean Firing Rate, Shafer Lab (AID 2284031).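 As to AC50: curve fitted for loss of firing so AC50 reflects decreased mean firing rate.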 The method, boiled down: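 Primary rat cortical neurons on 48-well MEA plates, exposed from plating day 0 with dosing renewed on DIV 5 and 9. Mean well firing rate over active electrodes, recorded days 5, 7, 9, 12, summarised as trapezoidal AUC.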
In the case of `CC(C)=CC1C(C(=O)OCN2C(=O)C3=C(CCCC3)C2=O)C1(C)C` (configuration not stated), the result was inactive.

On to `COP(=O)(OC)C(O)C(Cl)(Cl)Cl` (configuration not stated), for which the call was inactive.

As for `CC[C@H](C)[C@H]1O[C@]2(C=C[C@@H]1C)C[C@@H]1C[C@@H](C/C=C(\C)[C@@H](O[C@H]3C[C@H](OC)[C@@H](O[C@H]4C[C@H](OC)[C@@H](NC)[C@H](C)O4)[C@H](C)O3)[C@@H](C)/C=C/C=C3\CO[C@@H]4[C@H](O)C(C)=C[C@@H](C(=O)O1)[C@]34O)O2`, the AC50 was 6.97 nM (active) and 2.42 nM (active).

Take `CC1=NNC(=O)N(/N=C/c2cccnc2)C1`: the molecule was classed as inactive.

Turning to `CC(=NC#N)N(C)Cc1ccc(Cl)nc1`, the result was inactive.

Take `CCOP(=S)(OCC)Oc1ccc2c(C)c(Cl)c(=O)oc2c1`: the half-maximal activity concentration (AC50) is 29.6 µM (active).

As for `C[N+]1(C)CCCCC1`, the molecule was classed as inactive.

`COP(=O)(NC(C)=O)SC` (configuration not stated): the outcome was inactive.

Regarding `CN(C)[C@@H]1C(=O)C(C(N)=O)=C(O)[C@@]2(O)C(=O)C3=C(O)c4c(O)cccc4[C@@](C)(O)[C@H]3[C@H](O)[C@@H]12`, the outcome was inactive.

As for `C[Si](Cn1cncn1)(c1ccc(F)cc1)c1ccc(F)cc1`, the molecule was classed as inactive.

`C=C(C)[C@H]1Cc2c(ccc3c2O[C@@H]2COc4cc(OC)c(OC)cc4[C@@H]2C3=O)O1`: the AC50 was 19.6 nM (active) and 16.2 nM (active).

`O=[N+]([O-])c1cc(C(F)(F)F)c(Cl)c([N+](=O)[O-])c1Nc1ncc(C(F)(F)F)cc1Cl`: the AC50 is 0.786 µM (active).
